# Data as given in PubChem BioAssay (NCI).
# The panel holds about 83,000 compounds, 20% with a hit somewhere; the sample as a whole holds those more often.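 How to read the values: 0–100, growth inhibition (40 = 60% inhibited); 0, no net growth; -100 to 0, cell death (-40 = 40% of starting cells died; -100 = all dead).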 Unmarked numbers belong to inactive results. Active and inactive are the calls of the source. The calls were made as follows: active = growth percent below 10; inactive = the rest.
# What was measured:
# Experiment in all cases: NCI-60 one-dose screen, 48 h (100 = growth as untreated, 0 = no growth, -100 = all killed)
# Conditions in all cases: 10 µM unless noted
# [1] = system: SK-MEL-2 melanoma
# [2] = system: SN12C renal
# [3] = system: UO-31 renal
# [4] = system: TK-10 renal
# [5] = system: ACHN renal
# [6] = system: CAKI-1 renal
# [7] = system: A498 renal
# [8] = system: CCRF-CEM leukemia
# [9] = system: MOLT-4 leukemia
# [10] = system: EKVX NSCLC
Structure (SMILES),growth [1],growth [2],growth [3],growth [4],growth [5],growth [6],growth [7],growth [8],growth [9],growth [10] [%]
COc1ccc(/C=C(\C#N)c2cc3ccccc3n2S(C)(=O)=O)cc1,101%,90.8%,56.2%,125%,91.2%,53.2%,99.2%,86%,89.8%,
Cc1cc(Nc2ccc(F)cc2)nc(N2CCN(c3ccnc4cc(Cl)ccc34)CC2)n1,4.35% (active),30.2%,3.92% (active),8.31% (active),2.61% (active),,-1.6% (active),15.5%,6.8% (active),
O=C(N/N=C\c1ccccc1O)C1CC1,103%,93.6%,71%,118%,108%,115%,113%,83.7%,101%,
C#Cc1cc2c(N)c(C(=O)c3cc(OC)c(OC)c(OC)c3)[nH]c2cc1OC,15.6%,67.9%,35.7%,58.6%,35.7%,,-19.1% (active),16%,32%,
COc1ccc(C(=O)c2cc(OC)c(OC)c(OC)c2)cc1/C=C/C(=O)c1cc(OC)c(OC)c(OC)c1,116%,96.2%,66.2%,140%,89.3%,,96.2%,60.5%,88.3%,
NC(=O)[C@@H]1CC2CCC1C2 (stereo not given in full),119%,114%,99.7%,120%,102%,,87.9%,37.4%,102%,
COC(=O)CNc1nc(N(C)O)nc(N(C)O)n1,113%,49.8%,35.6%,49.6%,23.8%,34.1%,34.5%,15.5%,25.9%,
Cc1ccccc1-c1nc(C(Cl)Cl)nc2cc(-c3ccccc3)nn12,101%,81.4%,57.2%,65.1%,41.1%,44.8%,85.4%,102%,83.9%,
Cc1cc(C=O)c(C)c2c1[nH]c1ccccc12,75.6%,95.8%,74.3%,78%,88.4%,,-84.1% (active),83.5%,,
Cc1cc(N=O)cc(C(C)(C)C)c1O,85.2%,101%,92.3%,94.1%,108%,86.1%,74.3%,82.5%,94.2%,
Cc1nn2c(-c3nc4cc(Cl)c(Cl)cc4[nH]3)c(-c3ccc(F)cc3)nc2s1,57.9%,34%,-67.1% (active),-33.1% (active),9.13% (active),13%,29.8%,66.5%,76.3%,
Cn1cc(-c2csc(-c3cn(CCNC(=O)OC(C)(C)C)c4ccc(F)cc34)n2)c2cccnc21,82.4%,85.9%,39.7%,104%,69.2%,,91.1%,33.5%,31.8%,
O=C1c2ccccc2NC(c2cn(-c3ccccc3)nc2-c2cccs2)N1Cc1ccccc1 (stereo not given),74%,90.8%,57.5%,91.1%,86.2%,,84%,95.6%,,
OCC12CCCC(CO)(COC1)C2O (stereo not given),117%,101%,91.1%,113%,103%,,97.9%,-57.2% (active),126%,
Brc1ccc2[nH]cc(-c3nc(-c4c[nH]c5ncccc45)cs3)c2c1,36.3%,49.8%,19.2%,30.1%,15.9%,7.49% (active),43.6%,29.7%,18.4%,
COc1ccc(/C=C2\N=C(c3ccccc3)N(c3cc(OC)c(OC)cc3C(=O)N3N=C(C)CC3=O)C2=O)cc1,91.1%,93.7%,68.9%,113%,93.2%,92.3%,50.8%,,57.9%,
C/C(=N\NC(=O)C(C)SC(C)C(=O)N/N=C(\C)c1cccnc1)c1cccnc1 (stereo not given),93.8%,106%,81%,106%,106%,97.7%,88.2%,99.4%,86.7%,
COc1cc2[nH]c(C(=O)c3cc(OC)c(OC)c(OC)c3)c(N)c2cc1C#CCO,29.6%,45.1%,31.5%,66.2%,23%,,-16.8% (active),11.5%,29.6%,
COc1ccc(C2C(C#N)=C(N)Oc3c2sc2c(F)cccc32)cc1 (stereo not given),19.8%,39.7%,37.6%,56.6%,42.9%,,41.4%,14.9%,8.8% (active),
O=C(CI)Nc1ccc(O)c2ccccc12,-1.68% (active),-34.9% (active),-28.7% (active),-34% (active),6.99% (active),,95%,-26.7% (active),-23.6% (active),
COc1cc(-c2cc(-c3nc4ccc(F)cc4[nH]3)[nH]n2)cc(OC)c1OC,17.5%,,26.1%,63.7%,19.6%,28.4%,8.73% (active),,,
O=C(NC(Cc1cn(Cc2ccccc2)cn1)C(=O)O)OCC1c2ccccc2-c2ccccc21 (stereo not given),,108%,85.1%,105%,104%,103%,102%,111%,83.6%,
Nc1nc2c(c(=O)[nH]1)C(c1ccc3c(c1)OCO3)C=C(C(=O)O)N2 (stereo not given),116%,,102%,117%,111%,97.1%,94.7%,126%,106%,
Cc1nnc2nc(N)[nH]n2c1=O,,118%,84.7%,89.8%,109%,111%,118%,109%,74.7%,
CN1CCN(c2nc(-c3cccc4ccccc34)nc3sc4c(c23)CCCCCC4)CC1,106%,75.9%,46%,113%,82.7%,,94.2%,75.2%,74%,
CC(C)=CCC/C(C)=C/CC/C(C)=C/CSC[C@H](NC(=O)CCCCCN1CCN(C)CC1)C(=O)NC1CCCCCC1,88.2%,87.4%,56%,94.2%,66%,,77.3%,19.9%,38.4%,
O=C1c2ccccc2C(=Cc2ccccc2)c2ccccc21,,22.3%,28%,-7.83% (active),28.1%,,-17.4% (active),11.7%,17.3%,11.3
C/C(=N/NC(N)=S)C(=O)O,118%,80.6%,73.6%,119%,91.7%,,110%,,27.7%,
COc1cc(-c2nc(-c3ccccc3)c(-c3ccccc3)[nH]2)cc(OC)c1O,-39.7% (active),2.29% (active),5.85% (active),0.953% (active),15.2%,,82.8%,-0.116% (active),4.88% (active),
